Measured potencies and affinities stand elsewhere. Activity calls are given as the source filed them.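 Rule for the calls: active = a dose-response curve fit returns a half-maximal inhibitory concentration, extrapolated values included; inactive = the fit returns no such concentration.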
target: HMG-CoA reductase [Enterococcus faecalis] (UniProt Q9FD70); test: inhibitors of E. faecalis class II HMGR, confirmation, biochemical, Enterococcus faecalis (AID 1233); settings: purified E. faecalis HMGR, NADPH absorbance 340 nm kinetics; series mostly up to 100 µM

outcome, inactive:
CCCCC(c1nnnn1CCOC)N1CCN(CC)CC1 (stereo not drawn)
COc1ccc(-c2nn(-c3ccccc3)cc2/C=N/Nc2cccc(C(=O)O)c2)cc1
C=CCNC(=O)C(C#N)c1nc2ccccc2nc1N1CCCCCC1 (stereo not drawn)
c1ccc(-c2ccnc3nc(N4CCN(c5ccccc5)CC4)nn23)cc1
O=C(Nc1ccc(N2CCOCC2)c(Cl)c1)c1ccc([N+](=O)[O-])o1
Cc1ncc([N+](=O)[O-])n1CC(C)O (stereo not drawn)
CCOc1ccc(-c2[nH]ncc2Oc2ccccc2OCC)c(O)c1
COc1ccc(NC(=O)C2=C(C)NC(=O)NC2c2cccc(OC)c2OC)c(OC)c1 (stereo not drawn)
Cc1ccc(NC2=C(N3CCOCC3)C(=O)c3ccccc3C2=O)cc1
CCCCC(=O)Nc1nnc(C2=COCCO2)o1
CCN(CC)CCCCCOc1ccccc1OC
COCC(C)NC(=O)CSc1nc(-c2ccccc2)c(-c2ccccc2)o1 (stereo not drawn)
O=C(COC(=O)c1cc(S(=O)(=O)N2CCCCC2)ccc1N1CCOCC1)NC1CCS(=O)(=O)C1 (stereo not drawn)
O=C(COC(=O)/C=C/c1ccco1)Nc1ccc(F)cc1Cl
CCOC(=O)c1sc(NC(=O)CSc2n[nH]c(CC)n2)nc1C
O=C(COC(=O)CSc1cc(Cl)ccc1Cl)Nc1ncc(C(F)(F)F)cc1Cl
CCc1nc(N)nc(N)c1-c1ccc(Cl)cc1
CCCOP(=O)(OCCC)c1nc(-c2ccccc2)oc1NCc1ccccc1
CN(CCO)c1cc(NCCCN2CCC(Cc3ccccc3)CC2)c2nonc2c1[N+](=O)[O-]
CCCCC1C2=C(CC(C)(C)CC2=O)OC2=C1C(=O)CC(C)(C)C2
O=C(COC(=O)c1cc([N+](=O)[O-])ccc1NCCO)c1ccc(Cl)cc1
Cc1[nH][nH]c(=O)c1C(c1c(C)[nH][nH]c1=O)c1cn(Cc2ccc(Cl)c(Cl)c2)c2ccccc12
COc1ccc(S(=O)(=O)N2CC=C(C(=O)Nc3ccc(NC(C)=O)cc3)CC2)cc1
CCN(Cc1ccncc1)Cc1c(O)ccc2cc(Br)ccc12
O=C(Oc1ccccc1O)c1cccc2ccccc12
O=C(N/N=C/c1ccc2c(c1)OCO2)c1ccc(NS(=O)(=O)c2cccs2)cc1
Cc1ccc(SC(=O)COc2ccc(C)c(C)c2)cc1
Cc1nc([N+](=O)[O-])c(Br)n1CC(=O)c1cccc([N+](=O)[O-])c1
CC1(C)CNC(=O)c2sc(NC(=O)c3ccccc3)nc2C1
Cc1nnc(SCc2ccccc2Cl)n1CC1CCCO1 (stereo not drawn)
O=C(Nc1ccccc1)N1C2CCC1CC(O)(c1cccnc1)C2 (stereo not drawn)
O=C(CCc1nnc(CCCc2ccccc2)o1)NCCc1ccccc1
COc1cccc(C2NC(=O)NC(O)(C(F)(F)F)C2C(=O)c2cccnc2)c1OC (stereo not drawn)
S=C(NCCc1ccccc1)N1CCN(Cc2ccccc2)CC1
CCOc1cc(N2CCOCC2)c(OCC)cc1NC(=O)CC12CC3CC(CC(C3)C1)C2
Cc1[nH]nc2c1C(c1ccsc1)C1=C(CC(C)(C)CC1=O)N2 (stereo not drawn)
O=C(O)C(Cc1ccccc1)N1C(=O)C2CCCCC2C1=O (stereo not drawn)
Cc1cccc(C(=O)NC2CCN(C(=O)Nc3ccccc3C)CC2)c1

— PubChem BioAssay AID1233 (SRMLSC, 2008)
